# Laboratory results: ChEMBL document CHEMBL3433997, “St. Jude Leishmania screening dataset” (2016)
# Target: Glucose transporter (Leishmania mexicana) (UniProt O61059)
# Test: ST_JUDE_LEISH: Cytotoxicity at 2uM final concentration against transgenic Leishmania Mexicana promastigotes LmGT2 that are glucose transport deficient and complemented with the L. Mexicana glucose transporter 2. Activity is measured by DNA content using SYBR green in vitro
# Assay type: functional
row,SMILES,inhibition [%]
1,COc1ccc(CNCc2ccc(F)cc2)cc1-c1ccc(S(=O)(=O)NCCN2CCCC2)c(C)c1,-2.85
2,O=C(NCCN1CCCCC1)c1ccc(CNC(=O)c2ccc(O)c(-c3ccc(Cl)c(Cl)c3)c2)cc1,-0.59
3,Cc1cc(Cl)c(Cl)cc1NC(=O)Nc1cccc(C(F)(F)F)c1,-0.28
4,CCOc1ccc(C(=O)Nc2cc(Br)c3c(c2)CNCC3)cc1Br,6.15
5,Cc1c(CNCCCNc2nc3cscc3[nH]2)sc(C(F)F)c1Br,2.43
6,Cc1cc(C2CCN(CCCCNC(=O)c3ccc(-c4ccc(C(F)(F)F)cc4)cc3)CC2)c(C)cc1OCC(N)=O,0.73
7,Cc1cc(N2C(N)=NC(N)=NC2(C)C)ccc1Cl,-0.97
8,Cc1cc(N[C@@H](CC(C)C)C(=O)Nc2ccccc2)nc(NCCc2ccc(F)cc2)n1,1.72
9,c1ccc(-c2csc(Nc3nc4cc5c(cc4s3)OCO5)n2)nc1,-1.72
10,CCOCc1cnc(C)nc1NCC(=O)c1c(C)[nH]c2cc(C)ccc12,-0.44
11,FC(F)(F)Oc1ccc(Nc2cc(-c3ccncc3)nc(-c3cccnc3)n2)cc1,0.59
12,NC(=O)c1ccc(NCC(=O)Nc2cccc(-c3cccc(-c4nc5cc(F)ccc5[nH]4)c3)c2)cc1,-1.25
13,Cc1cccc2nc(-c3ccc(-c4cccc(CNCC5CCCO5)c4)s3)[nH]c12 (stereo not given),11.3
14,N#Cc1ccc(CN2CCC(Oc3ccc(NC(=O)c4ccccc4)cc3Cl)CC2)cc1,1.28
15,Clc1ccc(CNc2ccnc(NCc3cccnc3N3CCCC3)n2)c(Cl)c1,3.44
16,C#C[C@H]1O[C@@H](n2cnc3c(Nc4cc(Br)cc(C(F)(F)F)c4)ncnc32)[C@H](O)[C@@H]1O,2.53
17,C=CC(C)C1OC(=O)c2cc(OC)cc(OC)c21 (stereo not given),86.8
18,COCCNCc1ncsc1-c1ccc2c(Nc3cc(O)ccc3C)ccnc2c1,1
19,Cc1cc(-c2cccc(CNC3CCN(C)CC3)c2)ccc1S(=O)(=O)NCCN1CCCC1,0.59
20,COc1cc(CNC[C@@H](O)[C@H](Cc2ccccc2)NC(=O)c2cc(OC(C)C)cc(N3CCCS3(=O)=O)c2)cc(OC)c1,2.1

row,SMILES,inhibition [%]
1,O=C(NCC1CCN(CCN2CCC(c3cn(CCO)c4ccccc34)CC2)CC1)c1ccc(-c2ccc(C(F)(F)F)cc2)cc1,3.71
2,CC(C)Sc1nc2c(c(=O)n1Cc1ccco1)C1(CCCC1)Cc1ccccc1-2,6.08
3,COc1cc(Br)c(NC(=O)Nc2ccc(C(F)(F)F)c(O[C@@H]3CCN(C)C3)c2)cc1OC,1.55
4,CC(C)CCCC(C)(C)NC[C@@H](O)[C@H](Cc1ccccc1)NC(=O)c1cccc(OCC2CC2)c1,1.85
5,CCOC(=O)c1nc(-c2ccccc2)[nH]c1-n1nc(C)cc1C,0.66
6,Cc1ccc2[nH]c3ccccc3c(=O)c2c1,1.77
7,O=C(CCCC(=O)Nc1ccc(C2=NCCN2)cc1)Nc1ccc(C2=NCCN2)cc1,-0.14
8,Oc1ccc(OCc2ccccn2)cc1,4.04
9,COc1ccc2ncc(F)c(CCN3CCC(CNC(=O)C(=O)c4c[nH]c5ccccc45)CC3)c2n1,1.37
10,Cc1cc(Nc2ccccc2)nc(Nc2ccccc2C)n1,0.47
11,Oc1ccc(CCNc2nc(NCc3ccccc3-c3ccc(C(F)(F)F)cc3)nc(N3CCCNCC3)n2)cc1,2.83
12,O=C(Nc1ccc(Cn2ncc(N3CCCNCC3)c(Cl)c2=O)cc1)Nc1cccc(Oc2ccccc2)c1,1.79
13,Nc1c2c(nc3cc(NC(=O)c4ccc([N+](=O)[O-])cc4)ccc13)CCCC2,4.23
14,Oc1ccc2[nH]c(-c3ccc(OC(F)(F)F)cc3)nc2c1CNC1CCCC1,3.64
15,CCc1cc(OC)ccc1C1CCN(CCCCNC(=O)c2ccc(NC(=O)c3ccc(Cl)cc3)cc2)CC1,-1.82
16,O=C(/C=C/c1ccc(Cl)c(Cl)c1)NCCCCN1CCC(c2c[nH]c3ccccc23)CC1,-0.01
17,OC1(c2ccccc2)CCN(Cc2cccc(-c3c[nH]c4nc(NC5CCCC5)ncc34)c2)C1 (stereo not given),4.81
18,Cc1cccc(Cn2nc(-c3ccccc3)c(N3CCCCC3)cc2=O)c1,-2.21
19,Cc1ccc(NC(=O)c2ccc3ncccc3c2)cc1OC1CCN(Cc2ccc(F)cc2)C1 (stereo not given),1.26
20,COc1ccc(CN2CCCC(N3CC4(OC3=O)c3ccccc3-c3ccccc34)C2)c(O)c1 (stereo not given),4.18
